# Test results: PubChem BioAssay
# Activity calls are given as the source filed them. Unless noted, how the calls were made is not given here.
# Key:
# [1] = anti-His antibody binders, primary screen, artefact control for SMM control protein annotation, biochemical, small-molecule microarray, 635 nm fluorescence (AID 1128); settings: anti-His Alexa647 antibody binding, higher = more signal;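 further: score merges feature fluorescence with signal-to-noise for each printed compound spot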
# [2] = system: Human papillomavirus type 1a E7 protein (residues 1-88); test: HPV1a E7 small-molecule binders, primary screen, biochemical, small-molecule microarray, residues 1-88, 635 nm (AID 1129); settings: small-molecule microarray binding, fluorescence 635 nm; higher = more signal
# [3] = target: Focal adhesion kinase 1 (Homo sapiens) (UniProt Q05397); test: small-molecule microarray binders of FAK, primary screen, biochemical, 635/667 nm fluorescence, BSA, DTT (AID 1130); settings: PTK2 binding, 635 nm fluorescence, higher = more signal;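 further: composite of spot emission at 667 nm and signal to noise over triplicate slides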
# [4] = system: Fibrinogen (Alexa647-labelled); test: fibrinogen binders on compound microarrays, profiling panel, artefact control for SMM control-protein annotation, biochemical, small-molecule microarray, 635/667 nm fluorescence (AID 1131); settings: fibrinogen-A647 binding fluorescence, higher = more signal;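 further: z-score merges 667 nm fluorescence with per-spot signal-to-noise over triplicate slides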
# [5] = target: Follistatin (Homo sapiens) (UniProt P19883); test: follistatin binders on small-molecule microarrays, primary screen, biochemical, small-molecule microarray, 635/667 nm fluorescence (AID 1132); settings: FST binding, 635 nm fluorescence, higher = more signal
# [6] = target: Fibroblast growth factor 2 (Homo sapiens) (UniProt P09038); test: FGF2 binders on small-molecule microarrays, primary screen, biochemical, small-molecule microarray, 635/667 nm fluorescence (AID 1133); settings: small-molecule microarray binding, FGF2, fluorescence 635/667; higher = more signal
# [7] = mitochondrial membrane potential change in A549 cells, profiling panel, cell-based, JC-1 fluorescence, basal, 24 h, 100 nL (AID 1138); settings: higher = more signal;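 further: A549 lung adenocarcinoma cells under basal conditions with no added stimulus; test concentration not given here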
# Lefty1 = Lefty1 binders on small-molecule microarrays, primary screen, biochemical, small-molecule microarray, 635/667 nm fluorescence (AID 1139); settings: small-molecule microarray binding, fluorescence 635/667; higher = more signal
# [8] = system: wheat germ agglutinin (Triticum aestivum), Alexa647-labelled; test: wheat germ agglutinin binders on compound microarrays, profiling panel, artefact control for SMM control-protein annotation, biochemical, small-molecule microarray, 635/667 nm fluorescence (AID 1140); settings: WGA-A647 binding, 635 nm fluorescence, higher = more signal;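 further: score merges 667 nm feature emission with signal to noise over triplicate slides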
# [9] = target: Luciferin 4-monooxygenase (Photinus pyralis) (UniProt P08659); test: firefly luciferase enzyme inhibitors, primary screen, biochemical, luminescence, purified enzyme, 2006 set (AID 1141); settings: SteadyGlo luminescence, 30 min, higher = more signal, called active from +8 up or from −8 down;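 further: cell-free assay with purified firefly luciferase at 100 ng per well in PBS; test concentration not given here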
# [10] = system: Wnt5a (protein binding on small-molecule microarray); test: Wnt5a binders on small-molecule microarray, primary screen, biophysical, 635/667 nm fluorescence (AID 1142); settings: 635 nm fluorescence, higher = more signal;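 further: fluorescence read at 667 nm with signal to noise per printed feature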
# [11] = cell viability in Huh7 cells, primary screen, cytotoxicity control for HCV replication inhibitor project, CellTiter-Glo luminescence, basal, 48 h (AID 1143); settings: Huh7 HCV replicon, higher = more signal, called active from +8 up or from −8 down;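 further: Huh7 hepatoma cells carrying a hepatitis C replication reporter with no stimulus; test concentration not given here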
# [12] = P. aeruginosa biofilm formation inhibitors, primary screen, PAO1 strain, BacTiter-Glo luminescence, LB-PBS (AID 1144); settings: 12 h, higher = more signal
# [13] = CREB reporter modulators without forskolin, primary screen, cell-based, PC12, CRE-LacZ reporter, unstimulated (AID 1145); settings: no forskolin, luminescence, 4.5 h, higher = more signal, called active from +8 up or from −8 down
# [14] = CREB reporter modulators under forskolin, primary screen, cell-based, PC12, CRE-LacZ reporter, forskolin-stimulated (AID 1146); settings: luminescence, 4.5 h, higher = more signal, called active from +8 up or from −8 down;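 further: PC12 cells with 6xCRE LacZ reporter stimulated by forskolin 10 µM; beta-galactosidase reporter signal reflecting CREB driven transcription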
# [15] = target: Streptavidin (Streptomyces avidinii) (UniProt P22629); test: streptavidin binders on small-molecule microarray, primary screen, artefact control for SMM compound annotation, biophysical, 635/667 nm fluorescence (AID 1147); settings: streptavidin binding, higher = more signal;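 further: signal reflects streptavidin binding to arrayed compounds as a control protein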
# [16] = small-molecule binders of probe aInhba, primary screen, biochemical, small-molecule microarray, 635/667 nm fluorescence (AID 1148); settings: higher = more signal;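 further: score merges 667nm spot fluorescence with signal-to-noise for antibody binding to printed compounds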
# Torsin-1A (Homo sapiens) [17] = target: Torsin-1A (Homo sapiens) (UniProt O14656); test: torsin A binders from cell lysate, primary screen, small-molecule microarray, wild-type, 635/667 nm (AID 1149); settings: COS7 hTOR1A-WT lysate, 635 nm fluorescence, higher = more signal
# Torsin-1A (Homo sapiens) [18] = target: Torsin-1A (Homo sapiens) (UniProt O14656); test: small-molecule binders of mutant TOR1A in lysate, primary screen, cell lysate, small-molecule microarray, COS7 lysate, 635/667 nm fluorescence (AID 1150); settings: COS7 hTOR1A mutant lysate, 635 nm fluorescence, higher = more signal;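 further: score pools 667 nm emission and signal to noise measuring lysate protein binding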
# [19] = system: Sonic hedgehog protein (Shh); test: small-molecule binders of Shh protein, primary screen, biochemical, small-molecule microarray, 635/667 nm fluorescence (AID 1151); settings: small-molecule microarray binding, 635 nm fluorescence; higher = more signal;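 further: Shh protein binding to compounds spotted on small-molecule microarray slides; score combines spot fluorescence intensity with signal-to-noise across triplicate slides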
# Sequence of Follistatin (Homo sapiens) (P19883 whole entry, looked up): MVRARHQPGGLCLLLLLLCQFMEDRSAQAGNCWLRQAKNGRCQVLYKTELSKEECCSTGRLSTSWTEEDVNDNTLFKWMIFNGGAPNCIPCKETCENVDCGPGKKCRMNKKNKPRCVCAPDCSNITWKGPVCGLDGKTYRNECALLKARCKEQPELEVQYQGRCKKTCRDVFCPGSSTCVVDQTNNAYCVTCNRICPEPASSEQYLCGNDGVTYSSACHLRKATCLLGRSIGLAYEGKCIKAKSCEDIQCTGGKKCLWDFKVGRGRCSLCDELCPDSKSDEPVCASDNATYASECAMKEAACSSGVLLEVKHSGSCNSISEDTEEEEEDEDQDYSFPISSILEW
# Sequence of Focal adhesion kinase 1 (Homo sapiens) (Q05397 whole entry, looked up): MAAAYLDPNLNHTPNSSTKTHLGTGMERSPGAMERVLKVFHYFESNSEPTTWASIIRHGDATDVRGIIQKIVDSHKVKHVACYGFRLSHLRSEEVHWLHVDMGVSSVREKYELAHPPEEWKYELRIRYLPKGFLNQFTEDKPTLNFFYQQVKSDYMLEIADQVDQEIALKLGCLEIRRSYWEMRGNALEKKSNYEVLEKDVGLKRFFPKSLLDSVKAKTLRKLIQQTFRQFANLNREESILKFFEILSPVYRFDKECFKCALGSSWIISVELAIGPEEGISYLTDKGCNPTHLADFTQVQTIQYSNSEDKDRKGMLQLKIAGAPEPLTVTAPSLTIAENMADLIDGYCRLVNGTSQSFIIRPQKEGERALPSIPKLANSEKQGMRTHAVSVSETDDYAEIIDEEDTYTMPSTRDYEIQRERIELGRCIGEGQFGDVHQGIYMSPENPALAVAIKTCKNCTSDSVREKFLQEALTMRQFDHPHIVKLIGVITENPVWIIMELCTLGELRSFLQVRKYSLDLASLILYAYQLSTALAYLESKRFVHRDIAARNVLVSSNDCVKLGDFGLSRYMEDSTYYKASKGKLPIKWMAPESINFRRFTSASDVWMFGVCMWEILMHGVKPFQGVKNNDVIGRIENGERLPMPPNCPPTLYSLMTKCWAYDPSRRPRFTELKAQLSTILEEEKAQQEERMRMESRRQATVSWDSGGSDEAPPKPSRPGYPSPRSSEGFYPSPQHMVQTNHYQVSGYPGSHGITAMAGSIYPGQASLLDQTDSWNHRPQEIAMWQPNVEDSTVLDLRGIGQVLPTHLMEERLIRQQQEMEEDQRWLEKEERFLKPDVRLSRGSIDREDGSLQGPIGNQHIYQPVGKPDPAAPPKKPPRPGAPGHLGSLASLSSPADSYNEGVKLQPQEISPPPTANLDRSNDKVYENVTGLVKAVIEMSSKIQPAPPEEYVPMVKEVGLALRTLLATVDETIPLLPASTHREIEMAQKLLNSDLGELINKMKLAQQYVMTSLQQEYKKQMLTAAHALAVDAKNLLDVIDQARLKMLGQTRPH
# Sequence of Luciferin 4-monooxygenase (Photinus pyralis) (P08659 whole entry, looked up): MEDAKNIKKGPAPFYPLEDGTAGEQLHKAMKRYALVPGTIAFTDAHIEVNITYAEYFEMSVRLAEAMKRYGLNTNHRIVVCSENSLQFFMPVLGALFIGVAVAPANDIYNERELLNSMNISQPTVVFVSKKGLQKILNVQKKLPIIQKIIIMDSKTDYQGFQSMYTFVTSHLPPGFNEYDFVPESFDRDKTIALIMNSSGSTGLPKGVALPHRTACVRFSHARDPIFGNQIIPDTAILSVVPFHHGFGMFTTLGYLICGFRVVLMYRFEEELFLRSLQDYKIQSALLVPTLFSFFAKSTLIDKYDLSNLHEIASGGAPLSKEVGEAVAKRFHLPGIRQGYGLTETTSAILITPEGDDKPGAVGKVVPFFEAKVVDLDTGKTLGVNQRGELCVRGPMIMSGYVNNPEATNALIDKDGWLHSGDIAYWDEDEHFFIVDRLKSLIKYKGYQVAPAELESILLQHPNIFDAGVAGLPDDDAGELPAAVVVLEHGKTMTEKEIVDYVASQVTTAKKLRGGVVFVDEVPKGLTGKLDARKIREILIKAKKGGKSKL
# Sequence of Fibroblast growth factor 2 (Homo sapiens) (P09038 whole entry, looked up): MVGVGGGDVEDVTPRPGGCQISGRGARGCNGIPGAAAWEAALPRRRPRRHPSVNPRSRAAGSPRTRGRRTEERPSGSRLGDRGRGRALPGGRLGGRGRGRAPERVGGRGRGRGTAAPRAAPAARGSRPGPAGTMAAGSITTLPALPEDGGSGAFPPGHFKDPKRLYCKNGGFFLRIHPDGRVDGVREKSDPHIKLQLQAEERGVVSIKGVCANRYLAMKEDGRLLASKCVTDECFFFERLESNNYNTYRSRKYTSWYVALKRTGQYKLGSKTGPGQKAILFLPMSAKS
# Sequence of Torsin-1A (Homo sapiens) (O14656 whole entry, looked up): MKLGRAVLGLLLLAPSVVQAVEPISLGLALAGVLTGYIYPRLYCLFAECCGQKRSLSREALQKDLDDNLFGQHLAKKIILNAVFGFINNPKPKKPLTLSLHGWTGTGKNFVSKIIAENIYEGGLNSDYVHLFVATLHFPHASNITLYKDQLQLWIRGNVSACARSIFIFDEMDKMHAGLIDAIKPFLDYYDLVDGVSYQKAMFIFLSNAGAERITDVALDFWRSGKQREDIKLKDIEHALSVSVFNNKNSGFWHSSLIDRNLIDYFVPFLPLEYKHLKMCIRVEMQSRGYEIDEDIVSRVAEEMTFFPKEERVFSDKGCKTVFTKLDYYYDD
# Sequence of Streptavidin (Streptomyces avidinii) (P22629 whole entry, looked up): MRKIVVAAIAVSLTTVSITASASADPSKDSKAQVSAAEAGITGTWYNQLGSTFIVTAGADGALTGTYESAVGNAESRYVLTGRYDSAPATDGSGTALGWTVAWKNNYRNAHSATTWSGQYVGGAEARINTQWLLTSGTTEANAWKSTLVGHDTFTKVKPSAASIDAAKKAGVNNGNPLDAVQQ
Structure (SMILES),composite z-score [1],composite z-score [2],composite z-score [3],composite z-score [4],composite z-score [5],composite z-score [6],z-score [7],composite z-score (Lefty1),composite z-score [8],z-score [9],composite z-score [10],z-score [11],z-score [12],z-score [13],z-score [14],composite z-score [15],composite z-score [16],composite z-score (Torsin-1A (Homo sapiens) [17]),composite z-score (Torsin-1A (Homo sapiens) [18]),composite z-score [19]
COCCOC(=O)N1C(=O)[C@@]2(c3cc(C#CCC(C(=O)OC)C(=O)OC)ccc31)[C@H](C(N)=O)[C@H]1C(=O)O[C@H](c3ccccc3)[C@H](c3ccccc3)N1[C@@H]2c1ccc(OCCO)cc1,1.37,1.22,0.985,0.923,1.25,1.1,-1.07,0.596,0.762,-0.409 (inactive),0.787,-2.89 (inactive),-0.224 (inactive),0.478 (inactive),-0.372 (inactive),0.528,0.105,0.704,0.643,1.07
C[N+](C)(C)CCCC[C@@H]1NC(=O)[C@H]2C[C@@H](C(=O)NCCCCCNC(=O)CS)[C@@H](c3ccc(O)cc3)N2C1=O,2.82,0.785,0.336,0.9,1.07,0.826,0.455,0.349,0.215,-1.2 (inactive),0.084,-0.523 (inactive),-1.39 (inactive),0.0084 (inactive),-0.165 (inactive),0.354,-0.045,0.327,0.891,0.748
CC(=O)NCCCC[C@@H]1NC(=O)[C@@H]2C[C@H](C(=O)NCCCCCC[N+](C)(C)C)[C@H](c3ccc(O)cc3)N2C1=O,3.45,0.377,-0.153,0.333,1.41,1.56,-0.856,0.907,0.78,0.32 (inactive),0.0463,0.159 (inactive),0.795 (inactive),-0.675 (inactive),-0.293 (inactive),-0.314,-0.105,0.0055,0.885,1.75
COC(=O)[C@@]1(Cc2ccccc2CN=[N+]=[N-])COC(c2ccc(OCCCO)cc2)=N1,-0.322,-0.493,-0.161,-2.41,-1.88,-1.18,-0.408,-1.65,0.0216,-1.88 (inactive),-1.09,-3.56 (inactive),-0.0995 (inactive),1.19 (inactive),-0.244 (inactive),-1.25,-0.203,-3.23,-2.37,-1.15
CC[C@H](C)C(=O)O[C@H]1CC[C@]2(C)C3=C(CCC2C1(C)C)[C@]1(C)CC[C@H]([C@H](C)CCCC(C)C)[C@@]1(C)CC3 (stereo not given in full),0.226,0.666,0.122,0.367,0.538,0.35,1.15,0.721,0.0438,-1.4 (inactive),0.0143,0.15 (inactive),-0.0646 (inactive),0.947 (inactive),-1.24 (inactive),0.984,-0.292,0.214,0.339,0.613
C=CCC(OC(C)=O)[C@@H]1[C@@H](N(Cc2cc3ccccc3o2)C(=O)c2cccc3ccccc23)c2cc(OCCCO)ccc2N1C(=O)c1ccc2ccccc2c1 (stereo not given in full),-0.0596,-0.566,0.11,-0.262,0.65,0.133,-0.0697,0.203,-0.0449,0.131 (inactive),0.316,-0.928 (inactive),0.26 (inactive),3.85 (inactive),0.0746 (inactive),0.0823,-0.0791,0.523,0.132,0.198
CC(C)C[C@@H]1NC(=O)[C@@H]2C[C@H](C(=O)NCCCC[N+](C)(C)C)[C@H](c3ccc(O)cc3)N2C1=O,2.63,0.643,-0.133,0.354,1.42,1.76,-0.694,1.67,0.479,-0.948 (inactive),0.814,-0.394 (inactive),-1.08 (inactive),0.285 (inactive),-0.387 (inactive),0.0306,0.0669,1.47,1.2,2.13
O=C1NC(=O)C2C1C=CC(C(O)c1cccc(O)c1)N2Nc1ccc(Cl)cc1Cl (stereo not given),0.33,-0.0332,0.263,-0.348,-0.127,0.0853,-0.812,-0.317,0.447,-0.259 (inactive),-0.125,-1.08 (inactive),-0.355 (inactive),0.629 (inactive),-0.45 (inactive),0.423,-0.13,-0.309,0.25,-1.14
COC(=O)c1c(CC[C@@H](CO)NC(=O)N[C@@H](Cc2ccccc2)Cn2cc(-c3cncn3C)nn2)oc(C(C)=O)c1C(=O)OC,0.579,0.873,-0.179,0.107,1.01,-0.0088,-0.691,0.847,0.391,0.879 (inactive),-0.245,-3.29 (inactive),-0.662 (inactive),-0.491 (inactive),-0.566 (inactive),-0.0808,0.0872,0.443,1.26,1.75
